# Laboratory results from PubChem BioAssay (Tox21).
# Records with an inconclusive call do not appear. Entries that show only a call come without a potency. Activity calls are given as the source filed them. Calls come from the whole dose curve; as a rule, active = well fitted curve in the direction sought with a large enough effect in the repeat runs; inconclusive = weak or mixed curves; inactive = no such curve, though single readings can be large; an effect the other way counts as inactive or inconclusive.
# What was measured:
# [1] = target: Cytochrome P450 2C9 (Homo sapiens) (UniProt P11712); assay: Cytochrome P450 Family 2 Subfamily C Member 9 (CYP2C9) small molecule antagonists: luciferase reporter qHTS assay (AID 1671198); note: potency is the fitted concentration of half-maximal effect; for activity change, negative = inhibition: series mostly up to about 120 µM
# Summary of the method: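 CYP2C9 activity was measured with a P450-Glo proluciferin substrate. Enzyme–substrate mix was held with compound for 10 min at room temperature, then NADPH regeneration solution was added for 1 h at 37C. Luciferin product was read as luminescence.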
# [2] = target: Voltage-gated inwardly rectifying potassium channel KCNH2 (Homo sapiens) (UniProt Q12809); assay: Human Ether-a-go-go-Related Gene (hERG) channel small molecule antagonists: fluorescence cell-based qHTS assay (AID 1671200);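 note: hERG-expressing U2OS cells given a thallium stimulus after FluxOR II dye loading; series mostly up to about 77 µM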
# Summary of the method: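 Read-out: thallium influx as a surrogate for potassium, tracked as fluorescence (480 nm ex/540 nm em) every second for 2 min after Stimulus Buffer addition in dye-loaded hERG-U2OS cells.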
# [3] = target: Cytochrome P450 1A2 (Homo sapiens) (UniProt P05177); assay: Cytochrome P450 Family 1 Subfamily A Member 2 (CYP1A2) small molecule antagonists: luciferase reporter qHTS assay (AID 1671199); note: potency is the fitted concentration of half-maximal effect; for activity change, negative = inhibition: series mostly up to about 120 µM
# Summary of the method: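 Inhibition of CYP1A2 conversion of proluciferin to luciferin, detected by luminescence. Reaction run 1 h at room temperature with NADPH regeneration after brief compound preincubation.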
# [4] = target: Cytochrome P450 3A4 (Homo sapiens) (UniProt P08684); assay: Cytochrome P450 Family 3 Subfamily A Member 4 (CYP3A4) small molecule antagonists: luciferase reporter qHTS assay (AID 1671201); note: potency is the fitted concentration of half-maximal effect; for activity change, negative = inhibition: series mostly up to about 120 µM
# Summary of the method: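 Luminescent readout (RLU) proportional to CYP3A4 activity, from luciferin generated off a proluciferin substrate. Enzyme–substrate mix plus compound 10 min at room temp, NADPH regeneration 1 h, detection reagent 20 min.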
# Note: nearly all actives have a fitted effect of over 50% in size.
# Cytochrome P450 3A4 (Homo sapiens), sequence (P08684 whole entry, looked up): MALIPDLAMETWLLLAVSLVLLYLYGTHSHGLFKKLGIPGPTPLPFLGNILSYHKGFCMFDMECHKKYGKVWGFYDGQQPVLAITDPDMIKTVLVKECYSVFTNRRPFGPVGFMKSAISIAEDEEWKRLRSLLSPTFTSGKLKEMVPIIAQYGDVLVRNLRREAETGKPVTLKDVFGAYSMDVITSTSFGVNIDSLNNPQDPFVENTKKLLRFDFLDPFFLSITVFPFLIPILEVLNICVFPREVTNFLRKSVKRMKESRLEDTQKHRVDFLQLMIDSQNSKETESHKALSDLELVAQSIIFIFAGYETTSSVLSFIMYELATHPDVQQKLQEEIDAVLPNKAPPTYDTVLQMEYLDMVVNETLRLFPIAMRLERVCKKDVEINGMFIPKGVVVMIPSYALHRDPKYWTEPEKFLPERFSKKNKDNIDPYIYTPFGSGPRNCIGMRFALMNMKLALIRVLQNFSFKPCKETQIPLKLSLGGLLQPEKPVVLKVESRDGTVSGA
# Voltage-gated inwardly rectifying potassium channel KCNH2 (Homo sapiens), sequence (Q12809 whole entry, looked up): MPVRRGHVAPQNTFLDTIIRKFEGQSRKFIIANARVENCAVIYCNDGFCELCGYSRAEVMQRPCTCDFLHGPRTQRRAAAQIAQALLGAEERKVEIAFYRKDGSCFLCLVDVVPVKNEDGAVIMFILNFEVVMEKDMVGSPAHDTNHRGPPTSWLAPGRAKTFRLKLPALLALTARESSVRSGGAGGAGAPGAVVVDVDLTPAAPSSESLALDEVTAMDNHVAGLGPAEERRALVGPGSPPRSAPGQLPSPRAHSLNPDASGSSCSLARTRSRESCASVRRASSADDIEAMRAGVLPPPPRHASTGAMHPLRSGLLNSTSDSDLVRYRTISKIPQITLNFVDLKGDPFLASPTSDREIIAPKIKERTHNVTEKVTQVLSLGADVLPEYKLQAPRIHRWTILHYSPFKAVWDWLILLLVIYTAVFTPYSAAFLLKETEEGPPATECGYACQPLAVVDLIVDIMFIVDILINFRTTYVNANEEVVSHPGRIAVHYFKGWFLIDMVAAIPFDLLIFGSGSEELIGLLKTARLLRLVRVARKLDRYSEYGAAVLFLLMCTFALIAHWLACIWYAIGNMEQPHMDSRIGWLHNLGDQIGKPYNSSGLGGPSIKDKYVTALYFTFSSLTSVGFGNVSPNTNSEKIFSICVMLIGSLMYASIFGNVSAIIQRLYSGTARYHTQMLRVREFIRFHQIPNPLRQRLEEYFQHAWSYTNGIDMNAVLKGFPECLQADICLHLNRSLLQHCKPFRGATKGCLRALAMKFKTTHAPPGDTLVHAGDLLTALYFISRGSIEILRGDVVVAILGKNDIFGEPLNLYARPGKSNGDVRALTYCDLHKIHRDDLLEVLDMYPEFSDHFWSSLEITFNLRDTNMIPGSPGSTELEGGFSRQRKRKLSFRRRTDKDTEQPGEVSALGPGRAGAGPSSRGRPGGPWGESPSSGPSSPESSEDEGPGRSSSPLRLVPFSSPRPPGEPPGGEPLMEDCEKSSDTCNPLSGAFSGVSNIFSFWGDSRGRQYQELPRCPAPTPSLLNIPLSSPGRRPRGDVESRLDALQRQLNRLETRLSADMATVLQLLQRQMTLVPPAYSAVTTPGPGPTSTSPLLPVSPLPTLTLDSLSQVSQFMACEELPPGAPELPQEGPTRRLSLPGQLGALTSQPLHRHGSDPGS
# Cytochrome P450 2C9 (Homo sapiens), sequence (P11712 whole entry, looked up): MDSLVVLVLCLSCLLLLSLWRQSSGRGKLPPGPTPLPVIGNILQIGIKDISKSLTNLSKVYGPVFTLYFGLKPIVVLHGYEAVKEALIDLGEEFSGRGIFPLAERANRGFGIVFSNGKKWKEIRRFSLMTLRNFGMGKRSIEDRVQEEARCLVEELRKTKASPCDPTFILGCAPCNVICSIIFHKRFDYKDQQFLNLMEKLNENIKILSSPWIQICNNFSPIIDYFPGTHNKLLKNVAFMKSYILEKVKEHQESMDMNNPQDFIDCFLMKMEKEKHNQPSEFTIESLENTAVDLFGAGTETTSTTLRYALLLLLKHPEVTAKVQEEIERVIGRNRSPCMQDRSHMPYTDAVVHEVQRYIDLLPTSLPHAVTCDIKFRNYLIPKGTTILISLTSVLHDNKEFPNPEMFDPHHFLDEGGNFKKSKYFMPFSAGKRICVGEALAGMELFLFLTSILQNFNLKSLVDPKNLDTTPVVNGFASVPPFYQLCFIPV
# Cytochrome P450 1A2 (Homo sapiens), sequence (P05177 whole entry, looked up): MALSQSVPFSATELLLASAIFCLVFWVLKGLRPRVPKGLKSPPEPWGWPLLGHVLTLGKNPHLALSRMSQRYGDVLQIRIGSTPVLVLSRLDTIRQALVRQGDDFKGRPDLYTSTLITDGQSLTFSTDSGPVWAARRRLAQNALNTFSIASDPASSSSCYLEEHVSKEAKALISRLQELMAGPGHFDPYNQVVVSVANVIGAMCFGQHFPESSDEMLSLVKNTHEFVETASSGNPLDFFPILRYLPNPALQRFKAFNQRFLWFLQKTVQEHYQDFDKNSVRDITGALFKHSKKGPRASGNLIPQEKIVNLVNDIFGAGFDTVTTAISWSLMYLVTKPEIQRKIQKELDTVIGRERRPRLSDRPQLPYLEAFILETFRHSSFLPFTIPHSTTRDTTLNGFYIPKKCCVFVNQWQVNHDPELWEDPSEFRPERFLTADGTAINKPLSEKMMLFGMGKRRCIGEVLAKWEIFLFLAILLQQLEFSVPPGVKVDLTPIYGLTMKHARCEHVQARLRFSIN
smiles,measurement,setting,value
c1ccc2sc(SN3CCOCC3)nc2c1,Potency,[1],17.4 µM (active)
same,Potency,[2],inactive
O=C(O)CCSCCC(=O)O,Potency,[1],inactive
same,Potency,[3],inactive
same,Potency,[2],inactive
same,Potency,[4],inactive
CO[Si](C)(OC)c1ccccc1,Potency,[1],35.6 µM (active)
same,Potency,[2],inactive
C=CCOCC(O)CO (centres undefined),Potency,[1],inactive
same,Potency,[3],inactive
same,Potency,[2],inactive
same,Potency,[4],inactive
COc1cc(-c2ccc(=O)[nH]n2)ccc1OC(F)F,Potency,[1],inactive
same,Potency,[2],inactive
O=S(=O)(O)c1cc(O)c(O)c(S(=O)(=O)O)c1,Potency,[1],inactive
same,Potency,[3],inactive
same,Potency,[2],inactive
same,Potency,[4],inactive
CC(=O)Oc1cccc(C)c1,Potency,[1],inactive
same,Potency,[3],inactive
same,Potency,[2],inactive
same,Potency,[4],inactive
Cc1cc(C)c(N=Nc2c(O)c(S(=O)(=O)O)cc3cc(S(=O)(=O)O)ccc23)cc1C,"activity change, negative = inhibition",[1],1.8% [at 10.5 µM] (inactive)
same,"activity change, negative = inhibition",[2],-0.475% [at 6.97 µM] (inactive)
same,"activity change, negative = inhibition",[4],1.68% [at 10.5 µM] (inactive)
O=C(O)c1cc(C(=O)O)cc(C(=O)O)c1,Potency,[1],inactive
same,Potency,[3],inactive
same,Potency,[2],inactive
same,Potency,[4],inactive
CC(C)(C)C(=O)c1ccccc1,Potency,[1],inactive
same,Potency,[2],inactive
COCCOCC(OC)OC,Potency,[1],inactive
same,Potency,[3],inactive
same,Potency,[2],inactive
same,Potency,[4],inactive
CC(COc1ccccc1)NN (centres undefined),Potency,[1],inactive
same,Potency,[3],inactive
same,Potency,[2],inactive
same,Potency,[4],inactive
Clc1cc(Cl)cc(Cl)c1,Potency,[1],inactive
same,Potency,[3],inactive
same,Potency,[2],inactive
same,Potency,[4],inactive
C1CCC2(CCCCO2)OC1,Potency,[1],inactive
same,Potency,[3],inactive
same,Potency,[2],inactive
same,Potency,[4],inactive
O=C(CO)[C@@H](O)[C@H](O)[C@@H](O)CO,Potency,[1],inactive
same,Potency,[3],inactive
same,Potency,[2],inactive
same,Potency,[4],inactive
CC(C)(C)OC(=O)c1cccc(N)c1,Potency,[1],32.6 µM (active)
same,Potency,[3],7.29 µM (active)
same,Potency,[2],inactive
same,Potency,[4],16.3 µM (active)
Nc1ccn([C@@H]2O[C@H](CO)[C@@H](O)C2O)c(=O)n1 (some centres undefined),Potency,[1],inactive
same,Potency,[3],inactive
same,Potency,[2],inactive
same,Potency,[4],inactive
Cc1cccc(C)c1NC(=O)CC12CCCN1CCC2,Potency,[1],inactive
same,Potency,[3],inactive
same,Potency,[4],inactive
C[N+](C)(CCOc1ccccc1)Cc1cccs1,Potency,[1],inactive
same,Potency,[3],inactive
same,Potency,[4],inactive
CCCCCCC#CC(=O)OC,Potency,[1],inactive
same,Potency,[2],inactive
[O-][n+]1cccc(CO)c1,Potency,[1],inactive
same,Potency,[3],inactive
same,Potency,[2],inactive
same,Potency,[4],inactive
CCCc1ncc(C[n+]2ccccc2C)c(N)n1,Potency,[1],inactive
same,Potency,[3],inactive
same,Potency,[2],inactive
same,Potency,[4],inactive
CCNS(=O)(=O)c1ccc(C)cc1,Potency,[1],inactive
same,Potency,[3],41.1 µM (active)
same,Potency,[2],inactive
same,Potency,[4],inactive
c1ccc(CCc2ccccc2)cc1,Potency,[1],inactive
same,Potency,[3],inactive
same,Potency,[2],inactive
same,Potency,[4],inactive
NC(=O)NC1N=C([O][Al])NC1=O (centres undefined),Potency,[1],inactive
same,Potency,[2],inactive
O=C(O)Cc1csc(-c2ccc(Cl)cc2)n1,Potency,[1],inactive
same,Potency,[3],inactive
same,Potency,[2],inactive
same,Potency,[4],inactive
CNCCO,Potency,[1],inactive
same,Potency,[3],inactive
same,Potency,[2],inactive
same,Potency,[4],inactive
CCCCCCCCCCCCCCCCCCO,Potency,[1],inactive
same,Potency,[3],inactive
same,Potency,[2],inactive
same,Potency,[4],inactive
Cc1nc2ccc(CN(C)c3ccc(C(=O)N[C@@H](CCC(=O)O)C(=O)O)s3)cc2c(=O)[nH]1,Potency,[1],inactive
same,Potency,[2],inactive
same,Potency,[4],inactive
CC1CCC(CO)CC1 (centres undefined),Potency,[1],inactive
same,Potency,[3],inactive
same,Potency,[2],inactive
same,Potency,[4],inactive
CCCCCCCCN1CCCC1=O,Potency,[3],39.9 µM (active)
same,Potency,[2],inactive
same,Potency,[4],inactive
CC12CCC(C(=O)C1=O)C2(C)C (centres undefined),Potency,[1],inactive
same,Potency,[2],inactive
same,Potency,[4],inactive
Nc1ccn([C@@H]2O[C@H](CO)[C@@H](O)[C@@H]2O)c(=O)n1,Potency,[3],inactive
same,Potency,[2],inactive
same,Potency,[4],inactive
CC(CC=O)CC(C)(C)C (centres undefined),Potency,[3],inactive
same,Potency,[2],inactive
NC(=O)Cc1cccc2ccccc12,Potency,[1],inactive
same,Potency,[2],inactive
same,Potency,[4],inactive
CCCCN(CCC(=O)OCC)C(C)=O,Potency,[1],inactive
same,Potency,[2],inactive
same,Potency,[4],inactive
CCOC(=O)C1=NOC(c2ccccc2)(c2ccccc2)C1,Potency,[1],7.1 µM (active)
same,Potency,[4],inactive
CC(C)=CCC/C(C)=C/C#N,Potency,[1],inactive
same,Potency,[2],inactive
same,Potency,[4],inactive
CCCO[Si](OCCC)(OCCC)OCCC,Potency,[1],inactive
same,Potency,[2],inactive
same,Potency,[4],inactive
CCCn1cc[n+](C)c1C,Potency,[1],inactive
same,Potency,[2],inactive
same,Potency,[4],inactive
O=CN(CCO)CCO,Potency,[1],inactive
same,Potency,[2],inactive
same,Potency,[4],inactive
NS(=O)(=O)Cc1noc2ccccc12,Potency,[3],inactive
same,Potency,[2],inactive
C[C@@H]1C[C@H]2[C@@H]3C[C@H](F)C4=CC(=O)C(Cl)=C[C@]4(C)[C@@]3(F)[C@@H](O)C[C@]2(C)[C@@]1(O)C(=O)CO,Potency,[3],inactive
same,Potency,[2],inactive
C[N+]1(CC2COC(c3ccccc3)(c3ccccc3)O2)CCCCC1 (centres undefined),Potency,[3],inactive
same,"activity change, negative = inhibition",[2],-15.6% [at 15.8 µM] (inactive)
CCCCOCCOC(=O)CCCCCCCCC(=O)OCCOCCCC,Potency,[1],35.6 µM (active)
same,Potency,[2],inactive
same,Potency,[4],inactive
